# In PubChem BioAssay AID1347165 (National Center for Advancing Translational Sciences (NCATS), 2019):
# About 5,700 (2.6%) of roughly 220,000 compounds were called active. About 18% were inconclusive and are not listed. The list comes from a sample in which actives are over-represented; it also holds similar structures and randomly drawn compounds. A number with no mark means an inactive call. Calls come from the whole dose curve; as a rule, active = well fitted inhibition curve with a large enough effect; inconclusive = small, poorly fitted or top-dose-only effect; inactive = no such curve, though single readings can be large or run the other way.
# Molecular target: Lysine-specific demethylase 5B (Homo sapiens) (UniProt Q9UGL1)
# Assay: Primary screen for KDM5B Histone Demethylases FDH-coupled qHTS; note: nearly all actives have a fitted effect of over 70% in size; for activity change, negative = inhibition: 0% is about no effect
# Details: FDH-coupled NADH fluorescence (FDH is formaldehyde dehydrogenase); series mostly up to 57.7 µM; activity change, negative = inhibition: at the top concentration
# How it was run: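 Inhibition is measured as reduced NADH fluorescence generation from FDH coupling to formaldehyde release. Truncated KDM5BΔAP at 200 nM final acts on H3K4me3 peptide (12.5 µM in substrate mix) in pH 7.5 HEPES buffer with Tween-20, 30 min, room temperature.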
# Potency is the fitted concentration of half-maximal effect.
# Sequence of Lysine-specific demethylase 5B (Homo sapiens) (Q9UGL1 whole entry, looked up): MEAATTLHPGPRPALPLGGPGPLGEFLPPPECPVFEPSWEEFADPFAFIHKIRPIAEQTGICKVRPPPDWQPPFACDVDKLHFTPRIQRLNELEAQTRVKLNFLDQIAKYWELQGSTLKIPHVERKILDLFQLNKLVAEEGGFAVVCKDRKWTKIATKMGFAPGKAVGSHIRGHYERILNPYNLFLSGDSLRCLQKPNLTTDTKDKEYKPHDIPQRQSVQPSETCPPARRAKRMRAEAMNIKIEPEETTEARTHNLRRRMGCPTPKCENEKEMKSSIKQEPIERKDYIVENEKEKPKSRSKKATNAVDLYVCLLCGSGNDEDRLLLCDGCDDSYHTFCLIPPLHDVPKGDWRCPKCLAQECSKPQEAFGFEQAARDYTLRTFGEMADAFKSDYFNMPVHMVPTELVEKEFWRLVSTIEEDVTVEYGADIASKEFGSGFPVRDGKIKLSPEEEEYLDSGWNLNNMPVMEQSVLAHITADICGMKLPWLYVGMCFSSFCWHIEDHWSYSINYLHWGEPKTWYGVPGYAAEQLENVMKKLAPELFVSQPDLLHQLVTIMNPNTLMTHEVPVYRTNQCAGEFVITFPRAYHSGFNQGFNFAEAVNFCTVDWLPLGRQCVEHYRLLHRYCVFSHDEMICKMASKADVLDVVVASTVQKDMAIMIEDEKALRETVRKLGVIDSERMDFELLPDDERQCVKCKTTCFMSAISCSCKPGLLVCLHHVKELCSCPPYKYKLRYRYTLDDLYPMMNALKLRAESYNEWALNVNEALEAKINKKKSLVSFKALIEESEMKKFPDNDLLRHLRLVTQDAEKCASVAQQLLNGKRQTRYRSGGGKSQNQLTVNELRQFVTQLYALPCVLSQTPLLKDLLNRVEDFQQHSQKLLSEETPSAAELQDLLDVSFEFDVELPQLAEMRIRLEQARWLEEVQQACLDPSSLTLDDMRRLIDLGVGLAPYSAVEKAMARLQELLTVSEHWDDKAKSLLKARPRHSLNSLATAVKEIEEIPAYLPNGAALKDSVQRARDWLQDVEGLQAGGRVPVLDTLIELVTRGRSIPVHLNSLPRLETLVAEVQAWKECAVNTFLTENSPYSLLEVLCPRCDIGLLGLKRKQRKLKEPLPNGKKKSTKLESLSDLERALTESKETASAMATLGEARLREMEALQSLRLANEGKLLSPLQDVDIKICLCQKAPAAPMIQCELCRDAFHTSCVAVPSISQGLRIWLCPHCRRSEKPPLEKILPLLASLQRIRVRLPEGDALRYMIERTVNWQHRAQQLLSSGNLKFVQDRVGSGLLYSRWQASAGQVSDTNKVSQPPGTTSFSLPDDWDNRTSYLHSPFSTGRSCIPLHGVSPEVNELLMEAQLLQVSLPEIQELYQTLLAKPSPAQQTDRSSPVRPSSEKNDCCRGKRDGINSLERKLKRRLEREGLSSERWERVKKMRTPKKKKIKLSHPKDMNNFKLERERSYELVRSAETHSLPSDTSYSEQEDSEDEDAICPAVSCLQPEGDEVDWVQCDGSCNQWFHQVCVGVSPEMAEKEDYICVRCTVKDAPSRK
Structure (SMILES),"activity change, negative = inhibition",Potency
Cc1ccc(NC(=O)c2ccoc2)cc1I,-7.73%,–
O=C(c1cccnc1)N1CCC(Cc2nc(C3CCOCC3)no2)CC1,-22.2%,–
CC1C(=O)Nc2ccccc2N1C(=O)c1ccc(F)cc1F (stereo not drawn),-16.2%,–
CCc1ccc2oc(C(=O)Nc3ccccc3Cl)cc(=O)c2c1,-7.99%,–
Cc1nc2cc(NC(=O)c3cccc(S(=O)(=O)Nc4ccc(SC(F)F)cc4)c3)ccc2o1,-21.1%,–
O=C(Nc1ccc2oc(-c3cccc(Cl)c3)nc2c1)c1ccc(F)cc1,12.7%,–
COc1ccccc1CN1CC[C@@H](CO)N(C)c2ncccc2C1,–,31.6 µM (active)
CC1(C)CC(=O)C2=C(C1)OC(N)=C(C#N)C2c1ccc(C(F)(F)F)cc1 (stereo not drawn),19.7%,–
Cc1ccc(-n2nnnc2C2(Nc3ccccc3)CCCC2)cc1,14.5%,–
COc1cccc(OCCN(C)Cc2cn(-c3ccccc3)nn2)c1,5.71%,–
Cc1cccc(OC(C)C(=O)Nc2cc(-c3ccc(F)c(F)c3)no2)c1C (stereo not drawn),-3.36%,–
Cn1nccc1C(=O)NC1CCCN(c2cc(-c3ccc(F)cc3)[nH]n2)C1 (stereo not drawn),-17.7%,–
Cc1[nH]c2ccccc2c1C(=O)COc1ccc(C(N)=O)cc1,13.8%,–
Cc1c(Cl)cccc1NC(=S)NCCSc1ccc(Cl)cc1,-3.71%,–
Cn1c(SCC(=O)N2CCCC2)nnc1-c1ccc2c(c1)OCO2,23.9%,–
O=[N+]([O-])c1cc(C(F)(F)F)ccc1NCCc1ccncc1,32.7%,–
O=C1c2ccccc2NC(c2cnc3ccccc3n2)N1c1ccc(Cl)cc1 (stereo not drawn),3.11%,–
Cn1ccc(Nc2cc3c(cn2)CN(CCc2ccccc2)CCN3)n1,-22.9% [at 86.2 µM],–
O=C(Nc1ccc(Cl)cc1)c1nc2c(o1)CCN(Cc1ccsc1)CC2,–,31.6 µM (active)
Cc1nn(-c2ccc(C(C)(C)C)cc2)c(C)c1[C@@H]1C=C[C@@H](NC(=O)c2ccco2)C1,–,31.6 µM (active)
COc1cccc(C(=O)Nc2ccc3c(c2)CN(Cc2ccc(OC)cc2OC)C(=O)CO3)c1,0.861%,–
C=CCN(C)C(=O)[C@@H](C)C1CC[C@@]2(C)Cc3sc(Nc4c(Cl)cccc4Cl)nc3[C@@H](C)[C@@H]2[C@H]1O (stereo partly drawn),-26.3%,–
O=C(c1cccc(C(F)(F)F)c1)N1CCC2(CC1)CC(O)CCO2 (stereo not drawn),25.6%,–
C=CCNC(=O)Nc1cc(NC(=O)Nc2ccccc2)ccc1C,-9.95%,–
Cc1cc(C)c(NC(=O)CN(C)Cc2coc(-c3ccccc3)n2)c(C)c1,1.75%,–
O=C(c1ccccc1F)N1CCC(c2nn(-c3ccc(Cl)cc3)c(=O)[nH]2)CC1,-1%,–
Cc1cccc(C)c1-c1nc(C(=O)NCc2ccc(F)cc2)n2ccccc12,–,28.2 µM (active)

Structure (SMILES),"activity change, negative = inhibition",Potency
Cc1occc1-c1nnc(SCC(=O)c2cc(C)n(C3CC3)c2C)n1C,3.26%,–
O=C(NCc1ccc(Cl)cc1)c1cc(-c2ccc[nH]2)n[nH]1,-9.79%,–
CCCS(=O)(=O)N1CCC(Cc2nc(-c3cccnc3)n[nH]2)C1 (stereo not drawn),-11.3%,–
CSCC[C@H](NC(=O)CSc1cc(Cl)ccc1Cl)c1nc2ccccc2[nH]1,4.03%,–
Cc1c(C(=O)NCCN(C)C)oc2ccc(S(=O)(=O)N3CCCC3)cc12,14%,–
CC[C@H](C)NC(=O)c1ccc2nc(-c3ccc(C)cc3)cc(OC)c2c1,-11.5%,–
O=C(O)CCn1ncc2cc(OC3CCN(C(=O)C4CCCC4)CC3)ccc21,-8.2% [at 86.2 µM],–
COc1cc(C(=O)OC2CCCCC2=O)ccc1OCc1ccccc1Cl (stereo not drawn),-12.3%,–
O=C(O)c1cccc(NC(NC(=O)c2cccs2)C(=O)c2ccccc2)c1 (stereo not drawn),4.76%,–
Cn1cc([C@@H](NC(=O)CCc2cn3ccccc3n2)C2CC(O)C2)cn1 (stereo partly drawn),–,31.6 µM (active)
CCn1cc(-c2ccc(C)cc2)cc1C(=O)NCc1cccnc1,1.22%,–
COc1ccc(-c2ccc3ncc(Nc4ccc(C(F)(F)F)cc4)n3n2)cn1,-18.9% [at 86.2 µM],–
Cn1c(=O)[nH]c(=O)c2c1ncn2CC(O)c1ccccc1 (stereo not drawn),6.84%,–
COc1ccc(-c2noc(CCC(=O)Nc3ccn(C)n3)n2)cc1,-1.76%,–
COCCNc1nc2c(c(=O)n(C)c(=O)n2C)n1CCc1ccccc1,2.93%,–
COc1ccc(F)cc1-c1ncc2c(n1)OCCN(CC1CC1)C2=O,–,35.5 µM (active)
COc1ccc(-c2ncc3c(n2)OCCN(CC2CC2)C3=O)cc1,–,35.5 µM (active)
Cc1ccc2c(C)cc(SCC(=O)NC3CC3)nc2c1,8.99%,–
N#Cc1cccc(Cn2c(=O)c3c(ncn3C3CCCC3)n(Cc3ccccc3)c2=O)c1,6.91%,–
N#Cc1nc(/C=C/c2ccc(F)cc2)oc1NC1CCCCC1,-163%,–
FC(F)(F)c1ccc(CCNC(=S)NC2CC2)cc1,12.5%,–
COc1ccccc1C(=O)N1CCCN(c2nnc3ccccn23)CC1,–,31.6 µM (active)
O=C(Cc1ccc(F)cc1)N1CCCC(c2nn(-c3ccc(Cl)cc3)c(=O)[nH]2)C1 (stereo not drawn),-5.65%,–
CCC(=O)Nc1ccc2nnc(-c3ccc(C(=O)Nc4ccc(OC)cc4)cc3)n2c1,–,25.1 µM (active)
CCOC(=O)C1CCN(CCC(=O)Nc2cc(OC)cc(OC)c2)CC1,-4.23%,–
COc1ccc2[nH]c(C(=O)N3C[C@@H](Oc4ccccc4)C[C@H]3C(=O)N3CCCC3)cc2c1,-929%,–
